From PMC10812921, “Transcriptional Coactivator BOB1 (OBF1, OCA-B) Modulates the Specificity of DNA Recognition by the POU-Domain Factors OCT1 and OCT2 in a Monomeric Configuration” come the findings set out here.

Test [1] concerns the target POU1 (OCT1 POU domain) (human, UniProt P14859 260-458). Put plainly: EMSA-SELEX-seq; no BOB1; 20 mM Tris-HCl pH 7.6, 140 mM NaCl, 10% glycerol, 0.5 mM EDTA, 0.05% Triton X-100, 0.1 mg/mL BSA, 0.1 mg/mL poly(dI-dC), 5 mM DTT, room temperature, 20 min; high values mean tight binding. Conditions: protein: recombinant; dsDNA, one strand shown. Summed up: (§1)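 Binding preference is reported as the percentage of sequenced 8-mers that match a motif pattern. Tagged POU-domain proteins were made in E. coli BL21, purified under denaturing conditions and renatured. A 30 ng portion was combined with 300 ng of a PCR-amplified double-stranded random 35-nt library, with or without 28 ng coactivator protein, in 20 μL Tris–HCl pH 7.6 binding buffer for 20 min at RT. Complex bands were excised from native 6% PAGE, eluted and PCR-amplified over four rounds before Illumina sequencing.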

Test [2] deals with T1, POU2 (OCT2 POU domain) (human, UniProt P09086 175-386).
T1 sequence: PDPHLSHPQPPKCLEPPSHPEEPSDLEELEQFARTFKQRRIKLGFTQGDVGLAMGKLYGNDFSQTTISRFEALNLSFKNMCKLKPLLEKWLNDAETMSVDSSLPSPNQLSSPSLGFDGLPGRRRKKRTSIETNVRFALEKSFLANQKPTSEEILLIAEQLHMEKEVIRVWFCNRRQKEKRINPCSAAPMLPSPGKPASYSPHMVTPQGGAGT
The test is described as above. As to conditions: protein: recombinant; dsDNA, one strand shown. The gist of the method: as §1

Test [3] concerns the target POU1 (OCT1 POU domain);BOB1 (OBF1, OCA-B) (human;human, UniProt P14859;Q16633 260-458;1-256, |). Put plainly: EMSA-SELEX-seq; with BOB1 (ternary complex band); 20 mM Tris-HCl pH 7.6, 140 mM NaCl, 10% glycerol, 0.5 mM EDTA, 0.05% Triton X-100, 0.1 mg/mL BSA, 0.1 mg/mL poly(dI-dC), 5 mM DTT, room temperature, 20 min; high values mean tight binding. Conditions: protein: recombinant;recombinant; copies: 1;1; dsDNA, one strand shown. Summed up:
as §1

Test [4] addresses T2, POU2 (OCT2 POU domain);BOB1 (OBF1, OCA-B) (human;human, UniProt P09086;Q16633 175-386;1-256, |).
T2 sequence 1: T1 sequence
T2 sequence 2: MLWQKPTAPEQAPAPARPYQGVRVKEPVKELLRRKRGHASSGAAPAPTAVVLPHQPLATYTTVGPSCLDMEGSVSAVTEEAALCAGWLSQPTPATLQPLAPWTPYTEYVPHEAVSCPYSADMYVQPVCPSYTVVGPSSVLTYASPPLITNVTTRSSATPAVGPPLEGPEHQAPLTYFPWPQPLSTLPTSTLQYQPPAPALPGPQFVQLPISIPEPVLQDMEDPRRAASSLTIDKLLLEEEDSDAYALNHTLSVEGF
The description is as above. Conditions: protein: recombinant;recombinant; copies: 1;1; dsDNA, one strand shown. Summed up: as §1

POU1 (OCT1 POU domain), sequence (P14859 260-458): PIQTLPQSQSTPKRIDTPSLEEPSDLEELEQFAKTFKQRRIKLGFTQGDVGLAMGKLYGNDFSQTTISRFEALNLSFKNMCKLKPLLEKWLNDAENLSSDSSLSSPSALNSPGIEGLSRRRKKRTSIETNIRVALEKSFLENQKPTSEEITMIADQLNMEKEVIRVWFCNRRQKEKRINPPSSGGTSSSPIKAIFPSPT

Turning to ATTAGAAC, the binding signal in test [1] was 0.0427 % of ANNNNAAN 8-mers; in test [2] it was 0.0564 % of ANNNNAAN 8-mers; in test [3], 0.0355 % of ANNNNAAN 8-mers; in test [4] it was 0.0355 % of ANNNNAAN 8-mers.

Consider AACCCAAA, for which the binding signal in test [1] is 0.0233 % of ANNNNAAN 8-mers; in test [2], 0.0173 % of ANNNNAAN 8-mers; in test [3], 0.0277 % of ANNNNAAN 8-mers; in test [4], 0.0206 % of ANNNNAAN 8-mers.

As for ATAAGAAC, the binding signal in test [1] was 0.0362 % of ANNNNAAN 8-mers; in test [2], 0.0518 % of ANNNNAAN 8-mers; in test [3], 0.0332 % of ANNNNAAN 8-mers; in test [4], 0.0438 % of ANNNNAAN 8-mers.

With AGGTCAAC, the binding signal is 0.0198 % of ANNNNAAN 8-mers in test [1], 0.0288 % of ANNNNAAN 8-mers in test [2], 0.0269 % of ANNNNAAN 8-mers in test [3] and 0.0289 % of ANNNNAAN 8-mers in test [4].

Take ATACCAAT: the binding signal in test [1] is 0.0465 % of ANNNNAAN 8-mers; in test [2] it was 0.0518 % of ANNNNAAN 8-mers; in test [3] it was 0.0394 % of ANNNNAAN 8-mers; in test [4], 0.0471 % of ANNNNAAN 8-mers.

As to AGGGCAAA, the binding signal in test [1] is 0.0568 % of ANNNNAAN 8-mers; in test [2] it was 0.0466 % of ANNNNAAN 8-mers; in test [3], 0.0675 % of ANNNNAAN 8-mers; in test [4], 0.0462 % of ANNNNAAN 8-mers.

Regarding ATCAGAAC, the binding signal in test [1] was 0.0214 % of ANNNNAAN 8-mers; in test [2], 0.0242 % of ANNNNAAN 8-mers; in test [3] it was 0.0238 % of ANNNNAAN 8-mers; in test [4] it was 0.0371 % of ANNNNAAN 8-mers.

In the case of ATGGAAAG, the binding signal in test [1] was 0.148 % of ANNNNAAN 8-mers; in test [2], 0.112 % of ANNNNAAN 8-mers; in test [3], 0.199 % of ANNNNAAN 8-mers; in test [4], 0.129 % of ANNNNAAN 8-mers.

In the case of ATTCGAAC, the binding signal was 0.0351 % of ANNNNAAN 8-mers in test [1], 0.046 % of ANNNNAAN 8-mers in test [2], 0.0324 % of ANNNNAAN 8-mers in test [3] and 0.0396 % of ANNNNAAN 8-mers in test [4].

Turning to AAGCCAAT, the binding signal is 0.0282 % of ANNNNAAN 8-mers in test [1], 0.0247 % of ANNNNAAN 8-mers in test [2], 0.0261 % of ANNNNAAN 8-mers in test [3] and 0.0272 % of ANNNNAAN 8-mers in test [4].

In the case of AGCGGAAG, the binding signal was 0.0202 % of ANNNNAAN 8-mers in test [1], 0.0196 % of ANNNNAAN 8-mers in test [2], 0.0215 % of ANNNNAAN 8-mers in test [3] and 0.0173 % of ANNNNAAN 8-mers in test [4].

Take AGTTTAAA: the binding signal is 0.0881 % of ANNNNAAN 8-mers in test [1], 0.0938 % of ANNNNAAN 8-mers in test [2], 0.0808 % of ANNNNAAN 8-mers in test [3] and 0.0751 % of ANNNNAAN 8-mers in test [4].

Regarding AATCGAAA, the binding signal in test [1] is 0.0622 % of ANNNNAAN 8-mers; in test [2], 0.0512 % of ANNNNAAN 8-mers; in test [3], 0.0613 % of ANNNNAAN 8-mers; in test [4], 0.0438 % of ANNNNAAN 8-mers.

As for ACAGCAAT, the binding signal was 0.0286 % of ANNNNAAN 8-mers in test [1], 0.0288 % of ANNNNAAN 8-mers in test [2], 0.0281 % of ANNNNAAN 8-mers in test [3] and 0.0215 % of ANNNNAAN 8-mers in test [4].

In the case of ATCCCAAC, the binding signal was 0.0137 % of ANNNNAAN 8-mers in test [1], 0.0213 % of ANNNNAAN 8-mers in test [2], 0.0172 % of ANNNNAAN 8-mers in test [3] and 0.014 % of ANNNNAAN 8-mers in test [4].

Turning to AACTCAAA, the binding signal in test [1] is 0.0397 % of ANNNNAAN 8-mers; in test [2] it was 0.0368 % of ANNNNAAN 8-mers; in test [3], 0.0445 % of ANNNNAAN 8-mers; in test [4] it was 0.0231 % of ANNNNAAN 8-mers.

For ACGGTAAC, the binding signal in test [1] was 0.0164 % of ANNNNAAN 8-mers; in test [2], 0.0259 % of ANNNNAAN 8-mers; in test [3], 0.0144 % of ANNNNAAN 8-mers; in test [4] it was 0.0239 % of ANNNNAAN 8-mers.

As for AGCCAAAA, the binding signal in test [1] is 0.0355 % of ANNNNAAN 8-mers; in test [2], 0.038 % of ANNNNAAN 8-mers; in test [3], 0.0499 % of ANNNNAAN 8-mers; in test [4] it was 0.0305 % of ANNNNAAN 8-mers.

Take ACCTGAAG: the binding signal was 0.0137 % of ANNNNAAN 8-mers in test [1], 0.0161 % of ANNNNAAN 8-mers in test [2], 0.0164 % of ANNNNAAN 8-mers in test [3] and 0.0206 % of ANNNNAAN 8-mers in test [4].

For the sequence ACTGGAAT, the binding signal was 0.074 % of ANNNNAAN 8-mers in test [1], 0.0765 % of ANNNNAAN 8-mers in test [2], 0.0558 % of ANNNNAAN 8-mers in test [3] and 0.0817 % of ANNNNAAN 8-mers in test [4].

As to ATTGGAAT, the binding signal is 0.141 % of ANNNNAAN 8-mers in test [1], 0.18 % of ANNNNAAN 8-mers in test [2], 0.0968 % of ANNNNAAN 8-mers in test [3] and 0.0966 % of ANNNNAAN 8-mers in test [4].

On to AAAGAAAA, for which the binding signal in test [1] is 0.0988 % of ANNNNAAN 8-mers; in test [2] it was 0.0892 % of ANNNNAAN 8-mers; in test [3], 0.132 % of ANNNNAAN 8-mers; in test [4] it was 0.0693 % of ANNNNAAN 8-mers.

Consider AAAAGAAC, for which the binding signal in test [1] was 0.0351 % of ANNNNAAN 8-mers; in test [2], 0.0443 % of ANNNNAAN 8-mers; in test [3] it was 0.0468 % of ANNNNAAN 8-mers; in test [4], 0.0338 % of ANNNNAAN 8-mers.

AGATCAAC: the binding signal in test [1] was 0.0175 % of ANNNNAAN 8-mers; in test [2], 0.0207 % of ANNNNAAN 8-mers; in test [3] it was 0.0211 % of ANNNNAAN 8-mers; in test [4], 0.0338 % of ANNNNAAN 8-mers.
